Test results reported in PubChem BioAssay (Tox21).
Inconclusive results are not listed. Active and inactive are the calls of the source. Unless noted, the call rests on the fitted dose curve; in most records, active means well fitted curve in the direction sought with a large enough effect in the repeat runs; inconclusive means weak or mixed curves; inactive means no such curve, though single readings can be large; an effect the other way counts as inactive or inconclusive.

What was measured:
[1] = qHTS assay for small molecules that induce genotoxicity in human embryonic kidney cells expressing luciferase-tagged ATAD5 (AID 651632); further: nearly all actives have a fitted effect of over 15% in size
Procedure, shortened: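 Luminescent reporter readout, HEK293T ATAD5-luc line: 16 hr drug exposure (37C, 5% CO2) followed by Amplite, 30 min RT.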

[2] = qHTS assay for small molecule agonists of the p53 signaling pathway - cell viability (AID 651633; calls by dose curve;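 further: p53RE-bla HCT reporter cells with a stable beta-lactamase p53 reporter; series mostly up to about 83 µM; nearly all actives have a fitted effect of over 30% in size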)
Procedure, shortened: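 p53RE-bla cells were treated with compound for 16 hours at 37 C. Cytotoxicity was then measured as CellTiter-Glo luminescence after 30 min at room temperature.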

[3] = qHTS assay for small molecules that induce genotoxicity in human embryonic kidney cells expressing luciferase-tagged ATAD5 - cell viability (AID 651634; calls by dose curve; further: nearly all actives have a fitted effect of over 25% in size)
Procedure, shortened: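 Viability read: CellTiter-Fluor fluorescence, 30 min at 37C. Cells: HEK293T, luciferase-tagged ATAD5. Exposure: 15.5 hr, 37C, 5% CO2, compound or DMSO vehicle.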

[4] = qHTS assay for small molecule disruptors of the mitochondrial membrane potential (AID 720635); further: potency means the concentration at half of the fitted maximal effect
Procedure, shortened: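 HepG2 cells exposed to compound 1 hr at 37C, then Mito-MPS dye 30 min. Ratio read of aggregate (540/590 nm) versus monomer (490/535 nm) fluorescence.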

[5] = qHTS assay to test for compound auto fluorescence at 590 nm (red) in HepG2 cells (AID 720674)
Procedure, shortened: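 HepG2 cells, 2,000 per well in MEM with 10% FBS, attached overnight at 37 C, then got 23 nL compound or DMSO. After 1 hr at 37 C, 5% CO2, red fluorescence was read at 540/590 nm against Rose Bengal sodium as reference.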

[6] = qHTS assay to test for compound auto fluorescence at 535 nm (green) in HepG2 cells (AID 720675)
[7] = qHTS assay to test for compound auto fluorescence at 460 nm (blue) in HEK293 cells (AID 720678)
Procedure, shortened: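 Cells were seeded and left to adhere for 4-5 hr at 37C. Compounds were then pin-transferred. After an overnight incubation at 37C under 5% CO2, intrinsic fluorescence at 405/460 nm was measured and referenced to triamterene.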

[8] = qHTS assay to test for compound auto fluorescence at 590 nm (red) in HEK293 cells (AID 720679)
Procedure, shortened: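 Each well held 2,000 HEK293 cells in medium containing 10% dialyzed FBS. Following 4-5 hr attachment at 37C, 23 nL test compound or DMSO was added; plates sat overnight, and red fluorescence (540/590nm) was recorded.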

[9] = qHTS assay for small molecule disruptors of the mitochondrial membrane potential - cell viability (AID 720634; calls by dose curve;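 further: human HepG2 liver cancer cells; series mostly up to about 83 µM; nearly all actives have a fitted effect of over 20% in size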)
Procedure, shortened: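 HepG2, 1 hr compound, 37 C. ATP luminescence via CellTiter-Glo, 30 min RT, same well as m-MPI.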
On the % scale 0 is the no-effect control and ±100 the full control effect.

COc1ccnc(CS(=O)c2nc3cc(OC(F)F)ccc3[nH]2)c1OC (stereo unspecified)
inactive: Potency [1] | Potency [2] | Potency [3] | Potency [4] | outcome [5] | outcome [6] | outcome [7] | outcome [8]

CNC(=O)Nc1ccc(Cl)c(Cl)c1
inactive: Potency [1] | Potency [2] | Potency [3] | outcome [5] | outcome [6] | outcome [7] | outcome [8]
active: Potency [4] 15.4 µM

O=CN(CCO)CCO
inactive: Potency [1] | Potency [2] | Potency [3] | Potency [4] | outcome [5] | outcome [7] | outcome [8]

COC(=O)Nc1ccc(Cl)c(Cl)c1
inactive: Potency [1] | Potency [2] | Potency [3] | outcome [5] | outcome [6] | outcome [7] | outcome [8]
active: Potency [4] 60.8 µM

CC(CO)(CO)[N+](=O)[O-]
inactive: Potency [1] | Potency [2] | Potency [3] | outcome [9] | outcome [5] | outcome [6] | outcome [7] | outcome [8]

NS(=O)(=O)Cc1noc2ccccc12
inactive: Potency [1] | Potency [2] | Potency [3] | outcome [5] | outcome [6] | outcome [7] | outcome [8]

Nc1ccn([C@@H]2O[C@H](CO)[C@@H](O)[C@@H]2O)c(=O)n1
inactive: Potency [1] | Potency [2] | Potency [3] | outcome [5] | outcome [6] | outcome [7] | outcome [8]

CCCCN(CCC(=O)OCC)C(C)=O
inactive: Potency [1] | Potency [2] | Potency [3] | outcome [9] | outcome [5] | outcome [7] | outcome [8]

Nc1ccn([C@@H]2O[C@H](CO)[C@@H](O)C2O)c(=O)n1 (stereo partly specified)
inactive: Potency [1] | Potency [2] | Potency [3] | outcome [5] | outcome [6] | outcome [7] | outcome [8]

CC(=O)Nc1ccc(OCC(O)CNC(C)C)cc1 (stereo unspecified)
inactive: Potency [1] | Potency [2] | Potency [3] | outcome [9] | outcome [5] | outcome [6] | outcome [7] | outcome [8]

CC1=C(C/C=C(\C)CCC[C@H](C)CCC[C@H](C)CCCC(C)C)C(=O)c2ccccc2C1=O
inactive: Potency [1] | Potency [2] | Potency [3] | outcome [9] | outcome [5] | outcome [6] | outcome [7] | outcome [8]

Cc1ccccc1N=C(N)N=C(N)N
inactive: Potency [1] | Potency [2] | Potency [3] | outcome [9] | outcome [5] | outcome [6] | outcome [7] | outcome [8]

CC(C)C[C@@H](N)C(=O)O
inactive: Potency [1] | Potency [2] | Potency [3] | outcome [5] | outcome [6] | outcome [7] | outcome [8]

CCCC[N+](C)(CCCC)CCCC
inactive: Potency [1] | Potency [2] | Potency [3] | Potency [4] | outcome [5] | outcome [6] | outcome [7] | outcome [8]

CC(=O)OCC(=O)[C@@]1(O)[C@H](C)C[C@H]2[C@@H]3CCC4=CC(=O)C=C[C@]4(C)[C@@]3(F)[C@@H](O)C[C@@]21C
inactive: Potency [1] | Potency [2] | Potency [3] | outcome [9] | outcome [5] | outcome [6] | outcome [7] | outcome [8]

C1CCC2(CCCCO2)OC1
inactive: Potency [1] | Potency [2] | Potency [3] | Potency [4] | outcome [5] | outcome [6] | outcome [7] | outcome [8]

O=[N+]([O-])c1ccc(/C=N\O)o1
inactive: Potency [1] | Potency [2] | Potency [3] | outcome [9] | outcome [5] | outcome [6] | outcome [7] | outcome [8]

Cc1ccc(C(=O)Nc2ccc(S(=O)(=O)O)c3cc(S(=O)(=O)O)cc(S(=O)(=O)O)c23)cc1NC(=O)c1cccc(NC(=O)Nc2cccc(C(=O)Nc3cc(C(=O)Nc4ccc(S(=O)(=O)O)c5cc(S(=O)(=O)O)cc(S(=O)(=O)O)c45)ccc3C)c2)c1
inactive: Potency [1] | Potency [2] | Potency [3] | outcome [9] | outcome [5] | outcome [6] | outcome [7] | outcome [8]

CCCc1ncc(C[n+]2ccccc2C)c(N)n1
inactive: Potency [1] | Potency [2] | Potency [3] | outcome [9] | fluorescence, relative to Rose Bengal [5] -0.079% [at 18.6 µM] | fluorescence, % of fluorescein control [6] 0.0061% [at 18.6 µM] | fluorescence, % of triamterene [7] -0.0062% [at 18.6 µM] | fluorescence, % of fluorescent control [8] 0.0217% [at 18.6 µM]

CO[C@@]1(NC(=O)C(C(=O)O)c2ccc(O)cc2)C(=O)N2C(C(=O)O)=C(CSc3nnnn3C)CO[C@@H]21 (stereo partly specified)
inactive: Potency [1] | Potency [2] | Potency [3] | outcome [9] | fluorescence, relative to Rose Bengal [5] 0.111% [at 18.6 µM] | fluorescence, % of triamterene [7] 0.184% [at 18.6 µM] | fluorescence, % of fluorescent control [8] 0.0051% [at 18.6 µM]

NCCCC(N)(C(=O)O)C(F)F (stereo unspecified)
inactive: Potency [1] | Potency [2] | Potency [3] | outcome [5] | outcome [6] | outcome [7] | outcome [8]

NCCCC[C@H](N[C@@H](CCc1ccccc1)C(=O)O)C(=O)N1CCC[C@H]1C(=O)O
inactive: Potency [1] | Potency [2] | Potency [3] | Potency [4] | fluorescence, relative to Rose Bengal [5] 0.575% [at 18.6 µM] | fluorescence, % of fluorescein control [6] -0.177% [at 18.6 µM] | fluorescence, % of triamterene [7] -0.377% [at 18.6 µM] | fluorescence, % of fluorescent control [8] -0.247% [at 18.6 µM]

CC1OC1C1CCC2(C)OC2C1 (stereo unspecified)
inactive: Potency [1] | Potency [2] | Potency [3] | outcome [9] | outcome [5] | outcome [6] | outcome [7] | outcome [8]

NC(N)=NCCN1CCCCCCC1
inactive: Potency [1] | Potency [3] | outcome [9] | fluorescence, relative to Rose Bengal [5] 0.248% [at 18.6 µM] | fluorescence, % of fluorescein control [6] 0.0444% [at 18.6 µM] | fluorescence, % of triamterene [7] -0.176% [at 18.6 µM] | fluorescence, % of fluorescent control [8] -0.493% [at 18.6 µM]

COc1cccc(OC)c1C(=O)N[C@@H]1C(=O)N2[C@@H]1SC(C)(C)[C@@H]2C(=O)O
inactive: Potency [2] | Potency [3] | Potency [4] | outcome [5] | outcome [6] | outcome [7] | outcome [8]

C1CCC2=NCCCN2CC1
inactive: Potency [2] | Potency [3] | outcome [9] | Potency [4] | outcome [5] | outcome [6] | outcome [7] | outcome [8]

Nc1ccccn1
inactive: Potency [2] | Potency [3] | outcome [9] | outcome [5] | outcome [6] | outcome [7] | outcome [8]

C[C@H]1[C@H](NC(=O)/C(=N/OC(C)(C)C(=O)O)c2csc(N)n2)C(=O)N1S(=O)(=O)O (stereo in doubt)
inactive: Potency [2] | Potency [3] | outcome [9] | Potency [4] | fluorescence, relative to Rose Bengal [5] -0.264% [at 18.6 µM] | fluorescence, % of fluorescein control [6] -0.201% [at 18.6 µM] | fluorescence, % of triamterene [7] 0.218% [at 18.6 µM] | fluorescence, % of fluorescent control [8] 0.181% [at 18.6 µM]

OCCc1ccccn1
inactive: Potency [2] | Potency [3] | outcome [9] | outcome [5] | outcome [7] | outcome [8]

CCOCC(C)O (stereo unspecified)
inactive: Potency [1] | Potency [2] | Potency [3] | outcome [5] | outcome [6] | outcome [7] | outcome [8]

CN1[C@@H]2CC[C@H]1CC(OC(=O)C(O)c1ccccc1)C2 (stereo partly specified)
inactive: Potency [2] | Potency [3] | outcome [9] | Potency [4] | outcome [5] | outcome [6] | outcome [7] | outcome [8]

FB(F)F
inactive: Potency [2] | Potency [3] | outcome [5] | outcome [6] | outcome [7] | outcome [8]

CN1CCC(=C2c3ccccc3CCc3cccnc32)CC1
inactive: Potency [1] | Potency [3] | outcome [9] | Potency [4] | outcome [5] | outcome [6] | outcome [7] | outcome [8]

CCCOC(=O)CC
inactive: Potency [2] | Potency [3] | outcome [9] | outcome [5] | outcome [6] | outcome [7] | outcome [8]

CC(=O)Oc1cccc(C)c1
inactive: Potency [2] | Potency [3] | outcome [9] | Potency [4] | outcome [5] | outcome [6] | outcome [7] | outcome [8]

CCCCc1ccc2c(n1)[C@@H](c1ccc(OC)cc1C[C@H](C)C(=O)O)[C@H](C(=O)O)[C@H]2c1ccc2c(c1)OCO2
inactive: Potency [1] | Potency [2] | Potency [3] | outcome [5] | outcome [6] | outcome [7] | outcome [8]

CCCCOCCOC(=O)COc1cc(Cl)c(Cl)cc1Cl
inactive: Potency [1] | Potency [2] | Potency [3] | outcome [5] | outcome [6] | outcome [7] | outcome [8]

CC(=O)c1ccccc1[N+](=O)[O-]
inactive: Potency [2] | Potency [3] | outcome [9] | Potency [4] | outcome [5] | outcome [7] | outcome [8]

CCOc1ccccc1OCC
inactive: Potency [2] | Potency [3] | Potency [4] | outcome [5] | outcome [6] | outcome [7] | outcome [8]

COC(=O)C1=C(C)NC(C)=C(C(=O)OC(C)C)C1c1cccc2nonc12 (stereo unspecified)
inactive: Potency [1] | Potency [2] | outcome [9] | fluorescence, relative to Rose Bengal [5] 0.351% [at 18.6 µM] | fluorescence, % of triamterene [7] -0.009% [at 18.6 µM] | fluorescence, % of fluorescent control [8] 0.0072% [at 18.6 µM]

CCN[C@H]1C[C@H](C)S(=O)(=O)c2sc(S(N)(=O)=O)cc21
inactive: Potency [1] | Potency [3] | outcome [9] | Potency [4] | outcome [5] | outcome [6] | outcome [7] | outcome [8]

O=C(O)CNC(=O)c1ccccc1
inactive: Potency [2] | Potency [3] | outcome [9] | Potency [4] | outcome [5] | outcome [6] | outcome [7] | outcome [8]

CN(C)CCCN(C)CCCN(C)C
inactive: Potency [1] | Potency [2] | Potency [3] | outcome [5] | outcome [7] | outcome [8]

CC(C)C1CCC(O)CC1 (stereo unspecified)
inactive: Potency [1] | Potency [2] | Potency [3] | outcome [5] | outcome [6] | outcome [7] | outcome [8]

N[C@@H](CCC(=O)O)C(=O)O
inactive: Potency [2] | Potency [3] | outcome [9] | Potency [4] | outcome [5] | outcome [6] | outcome [7] | outcome [8]

O=S(=O)(O)c1cc(O)c(O)c(S(=O)(=O)O)c1
inactive: Potency [2] | Potency [3] | outcome [9] | outcome [5] | outcome [6] | outcome [7] | outcome [8]

O=C(c1ccccc1O)c1ccccc1O
inactive: Potency [1] | Potency [3] | outcome [9] | outcome [5] | outcome [6] | outcome [7] | outcome [8]
active: Potency [4] 12.1 µM

CC(C)(C)c1ccc(-c2ccc(C(C)(C)C)cc2)cc1
inactive: Potency [2] | Potency [3] | outcome [9] | outcome [5] | outcome [6] | outcome [7] | outcome [8]
